Pf apPOL inh – Pf-apPOL DNA polymerase inhibition. Recombinant Pf-apPOL, molecular beacon fluorescence, 1.5 h. inhibition, % at 10 µM. actives 0.25% (n = 210,000). AID 1794808
mHTT CaM bind – disrupts binding of mutant huntingtin to calmodulin; P42858; AlphaScreen His-mHTT/GST-CaM binding, luminescence; inhibition, % at 15 µM; actives 3.6% (n = 190,000);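 note: 0% = both proteins with DMSO and 100% = one protein alone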
* marks the source's active call; other numbers are inactive results; i = inactive; · = no result given; + = active, no number. An excerpt weighted towards active compounds, which were near 3.5% of everything screened. Cut-off read from the data, not from the text of the source: active = inhibition above about 50%; inactive = the rest.

SMILES	Pf apPOL inh	mHTT CaM bind
Cc1cc(C)c2c(=O)n(C(=O)c3cccs3)sc2n1	100.0*	·
Cc1ccccc1C(NC(N)=O)c1ccccc1 (stereo unspecified)	-4.2	-8.7
O=C(NCC1(CO)CC1)Nc1ccccc1Cl	3.2	-8.8
CN(C)c1cccc(C(=O)Nc2cccc(Cl)c2Cl)c1	-4.9	3.4
COc1cccc(/C=C2\C(=O)NN(c3cccc(C(F)(F)F)c3)C2=O)c1	-2.5	85.0*
Cc1nc(O)c(C(c2cccc([N+](=O)[O-])c2)c2c(O)nc(C)[nH]c2=O)c(=O)[nH]1	2.2	3.0
O=C(Nc1ccc(Nc2ccccc2)cc1)c1ccccc1F	-2.0	33.3
COc1ccc(-c2nn(Cc3ccccc3F)c(=O)c3nc(C)sc23)cc1OC	-8.5	64.8*
COC(=O)C1CN(Cc2ccccc2)CCS(=O)(=O)N1Cc1ccc(C(F)(F)F)cc1 (stereo unspecified)	-2.3	86.8*
COc1ccc(C=CC(=O)c2ccc(NC(=O)C34CC5CC(CC(C5)C3)C4)cc2)cc1	-3.7	6.6
Cc1nnc(N2C(=O)c3ccc(C(=O)c4ccc(C(=O)O)cc4)cc3C2=O)s1	-2.1	1.5
COc1nn(C)cc1C(=O)NCC(c1ccco1)N1CCN(c2ccc(F)cc2)CC1 (stereo unspecified)	-3.6	-10.1
COc1ccc(Cl)cc1NC(=O)CSc1nnc(-c2c[nH]c3ccccc23)n1C	-11.5	54.7*
CN(CC(=O)N1N=C(c2cccn2C)CC1c1ccc(Cl)cc1)C(=O)C1CCC1 (stereo unspecified)	-4.6	49.2
CSc1cccc(NC(=O)C2CCCN(C(=O)c3cc(C)cc(C)c3)C2)c1 (stereo unspecified)	0.7	2.9
COc1ccc(CNC(=O)C2CC(=O)N(CCc3c[nH]c4ccc(F)cc34)C2)cc1 (stereo unspecified)	-4.1	17.8
CC(=O)c1ccc(NC(=O)CC(C(=O)O)N(C)C)cc1 (stereo unspecified)	-1.3	-6.7
CSCCC(NS(=O)(=O)c1cccs1)C(=O)Nc1ccc(Br)c(C)c1 (stereo unspecified)	-2.0	10.0
CN(Cc1ccccc1)c1cc2c(c3c1ccn3C)C1CCC2C1 (stereo unspecified)	-3.2	71.2*
CCOC(=O)c1cc(CSCC(O)C(O)CSCc2cc(C(=O)OCC)oc2C)c(C)o1 (stereo unspecified)	·	3.0
CCCc1[nH]n(-c2ccc(F)cc2)c(=O)c1C=Nc1ccc(OCC)cc1	-1.6	9.0
O=c1c2c3c(sc2nc2ccc(NCc4ccco4)nn12)CCCC3	-2.9	79.0*
O=C1NC(=Nc2ccccc2)S/C1=C/c1cc(Br)ccc1O	-41.3	55.0*
COc1ccc(N2CCN(C(=O)CN(C)S(=O)(=O)c3ccc(Cl)cc3)CC2)cc1	88.7*	16.8
COc1cccc(Nc2nc(-c3ccc(F)cc3)cs2)c1	-0.9	59.0*
SMILES	Pf apPOL inh	mHTT CaM bind
O=C(Cn1cnc2sc3c(c2c1=O)CCCC3)NCc1ccco1	-2.6	10.0
Cc1ccc(C(=O)c2ccccc2)cc1[N+](=O)[O-]	-9.3	-4.8
CCC1(C)Oc2ccccc2C2CC(c3ccccc3)=NN21 (stereo unspecified)	-0.1	44.0
COc1ccc(C2CCCN2C(=O)Nc2ccc(C)c(C)c2)cc1 (stereo unspecified)	0.9	-6.6
CC1=CC(=O)C(C(C)C)=C/C1=N\OC(=O)c1ccc(C(C)(C)C)cc1	-5.4	i
COc1ccc([N+](=O)[O-])cc1NC(=O)CCN1CCCC1	3.5	3.3
COc1ccc(Cl)cc1C1=N/C(=C\c2ccc3c(c2)OCO3)C(=O)O1	-0.8	1.0
CCOc1ccc(C2=NC3(CCN(C(C)=O)CC3)NC(c3ccccc3O)C2)cc1 (stereo unspecified)	1.9	51.0*
C=CCn1c(SCC(=O)c2ccc([N+](=O)[O-])cc2)nnc1-c1ccc(OC)cc1	-2.7	8.4
Cc1cccc(NC(c2cccc([N+](=O)[O-])c2)c2ccc3ccc(C)nc3c2O)n1 (stereo unspecified)	-9.8	70.0*
CCOc1nc(N=C(N)N)nc2c(C)cccc12	3.0	65.1*
CS(=O)(=O)Nc1cccc(NC(=O)c2cc(-c3ccco3)[nH]n2)c1	7.7	7.7
Cc1cccc(NC(=O)N2CCC3(CC2)Nc2cc(F)ccc2-n2cccc23)c1	-0.2	55.0*
CCOc1ccc(N2CC(c3nnc(NC(=O)C4CC4)o3)CC2=O)cc1 (stereo unspecified)	-2.9	11.0
O=C(Nc1ccccc1)C1CCCN(c2cn[nH]c(=O)c2)C1 (stereo unspecified)	-4.4	-3.0
C=C1CCN([C@@H](CC(C)C)C(=O)N2CCOCC2)S(=O)(=O)c2ccccc21	-0.8	9.3
c1ccc(-c2cc3c(Nc4ccc5c(c4)OCO5)ncnc3s2)cc1	0.0	-0.2
Cc1cccc(NCC(O)Cn2c(C)c(C)c3ccccc32)c1C (stereo unspecified)	-6.3	93.0*
Cc1ccc(N2CCC(NS(=O)(=O)c3cccc(F)c3)C2=O)cc1 (stereo unspecified)	1.8	-10.8
COc1ccc(NC(=O)CCC2CCCCC2)cc1OC	-1.7	9.0
Cc1ccc(N2C(=O)C(C)SC23C(=O)Nc2ccccc23)cc1 (stereo unspecified)	2.5	1.0
O=C(Nc1cccc(Cl)c1Cl)c1cnn2c1NC(c1ccco1)CC2C(F)(F)F (stereo unspecified)	0.4	10.0
COc1cccc(CN2CN(c3ccc(C)cc3)c3ncccc3S2(=O)=O)c1	-1.9	-18.9
COc1cccc(NC(=O)C2CC(=O)N(Cc3ccc(F)cc3)C2)c1 (stereo unspecified)	-3.6	0.1
O=C(c1cn2c(n1)CSCC2)N1CCC(Cc2ccccc2)CC1	0.6	57.3*
SMILES	Pf apPOL inh	mHTT CaM bind
CCCCNC(=O)c1sc2ncn(CC(=O)Nc3cccc(C(F)(F)F)c3)c(=O)c2c1C	-3.9	68.0*
Cc1ccc(NS(=O)(=O)c2cn(C)c3ncccc23)cc1	79.6*	67.2*
Cc1cccc(N2CCN(C(=O)c3c(C)sc4ccn(C)c(=O)c34)CC2)c1	2.0	36.5
CC(=O)NS(=O)(=O)c1ccc(NC(=O)c2ccc(C(C)C)cc2)cc1	0.2	-0.2
O=S(=O)(c1ccc(Cl)cc1)N1CCc2nc(-c3ccc(F)cc3)ncc2C1	-0.1	-8.0
COc1ccc(-n2nc3c(c2NC(C)=O)CSC3)cc1	-3.2	20.0
COc1ccc(C(O)CN2CCN(c3ccc(Cl)cc3)CC2)cc1OC (stereo unspecified)	0.4	11.9
CN(C)CCNC(=O)c1cn2cc(-c3ccc(F)c(Cl)c3)ccc2n1	11.1	93.3*
OCCN(CCO)c1nc(N2CCCCC2)c2nc(N(CCO)CCO)nc(N3CCCCC3)c2n1	61.4*	·
O=C1/C(=C/c2ccc(Br)c([N+](=O)[O-])c2)Sc2ccccc21	-32.6	13.0
C[C@@H](c1ccccc1)N1C[C@H](COCc2ccccc2)Oc2cc(N3CC[C@@H](N(C)C)C3)ccc2S1(=O)=O	-4.8	100.2*
O=C(Nc1cccc(Cl)c1)c1cc(S(=O)(=O)NCCc2ccccc2)ccc1F	-3.9	51.0*
COc1cc(NCc2cc(I)c(O)c(OC)c2)cc(OC)c1	-3.3	88.8*
CCCCCCN1C[C@H](n2cc(-c3ccc(F)cc3)nn2)[C@@H](O)C[C@@H]1c1ccc(OC)cc1	1.2	67.3*
Cc1ccccc1NC(=O)Cn1cc2c(n1)CCCC2	-0.3	-7.9
COC(=O)c1cnc2nc(C)ccc2c1Nc1ccc(C)c(Cl)c1	-0.4	77.7*
O=C(COc1ccccc1F)Nc1nnc(COc2cccc3ccccc23)o1	-140.5	55.6*
FC(F)(F)c1oc(-c2ccc(Cl)cc2)cc1-c1nnc(-c2ccco2)o1	-2.8	·
COc1c(O)cc2c(c1O)C1OC(CO)C(O)C(O)C1OC2=O (stereo unspecified)	-10.1	·
COCCNC(=O)CSc1nc2ccccc2c2nc(-c3ccc([N+](=O)[O-])cc3)nn12	-0.3	2.0
O=S(=O)(c1ccccc1)N1N=C(C2CCCCC2)CC1(O)C(F)(F)F (stereo unspecified)	3.2	-6.0
CCc1ccc(C=C2Oc3c(ccc(O)c3CN3CCOCC3)C2=O)cc1	-26.3	12.3
COc1cc(OC)cc(C(=O)Nc2ccc(Br)c(C)c2)c1	6.1	-15.2
NC(=O)c1c(NC(=O)Cc2ccc(Cl)cc2)sc2c1CCCCC2	-3.2	5.9

Screening data as filed in PubChem.
